We go through 4 compounds from ChEMBL document CHEMBL3433997, “St. Jude Leishmania screening dataset” (2016).

What all share (type): functional
Test [1] has as its target Solute carrier family 2, facilitated glucose transporter member 1 (Homo sapiens) (UniProt P11166). The test is described as follows: ST_JUDE_LEISH: Cytotoxicity at 2uM final concentration against transgenic Leishmania Mexicana promastigotes LmGLUT1 that are glucose transport deficient and complemented with the human glucose transporter GLUT1. Activity is measured by DNA content using SYBR green in vitro.

Test [2] concerns the target Hexose transporter 1 (Plasmodium falciparum) (UniProt O97467). Description: ST_JUDE_LEISH: Cytotoxicity at 2uM final concentration against transgenic Leishmania Mexicana promastigotes LmPfHT that are glucose transport deficient and complemented with the Plasmodium falciparum hexose transporter. Activity is measured by DNA content using SYBR green in vitro.
For test [3], the target named is Glucose transporter (Leishmania mexicana) (UniProt O61059). Description: ST_JUDE_LEISH: Cytotoxicity at 2uM final concentration against transgenic Leishmania Mexicana promastigotes LmGT2 that are glucose transport deficient and complemented with the L. Mexicana glucose transporter 2. Activity is measured by DNA content using SYBR green in vitro.

Solute carrier family 2, facilitated glucose transporter member 1 (Homo sapiens), sequence (P11166 whole entry): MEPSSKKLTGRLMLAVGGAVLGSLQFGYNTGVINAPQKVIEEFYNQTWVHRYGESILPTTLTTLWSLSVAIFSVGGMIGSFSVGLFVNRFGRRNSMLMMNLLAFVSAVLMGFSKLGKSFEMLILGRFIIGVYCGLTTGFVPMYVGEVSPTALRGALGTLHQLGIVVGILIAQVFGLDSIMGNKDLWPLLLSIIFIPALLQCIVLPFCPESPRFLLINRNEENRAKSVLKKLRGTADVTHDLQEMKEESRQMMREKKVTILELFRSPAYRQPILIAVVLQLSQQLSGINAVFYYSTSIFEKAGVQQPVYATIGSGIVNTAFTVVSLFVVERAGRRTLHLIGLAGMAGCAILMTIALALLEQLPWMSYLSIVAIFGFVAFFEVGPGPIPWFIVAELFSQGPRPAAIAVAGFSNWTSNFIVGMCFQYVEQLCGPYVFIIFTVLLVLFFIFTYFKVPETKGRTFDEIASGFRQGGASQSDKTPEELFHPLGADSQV

In the case of `Cc1nn(CC(O)Cn2c3ccc(Br)cc3c3cc(Br)ccc32)c(C)c1Br` (configuration not stated), the inhibition in test [1] is -0.46%; in test [2], -3.23%; in test [3] it was -0.3%.

Take `Oc1ccc(CCNc2nc(NCCOc3cccc4ccccc34)nc(N3CCNCC3)n2)cc1`: the inhibition in test [1] came to 3.36%; in test [2], 0.4%; in test [3] it was 2.56%.

Take `COc1ccc(C(C(=O)NC2CCN(C[C@H](O)c3ccnc4ccc(OC)cc34)CC2)N2CCN(Cc3ccccc3)CC2)cc1` (some centres not stated): the values for the inhibition in test [1], in test [2] and in test [3] were 0.34%, 0.74% and -0.21%, respectively.

`COc1cc(Nc2ccnc3cc(-c4ccncc4)ccc23)cc(OC)c1OC`: the inhibition in test [1] is 11.4%; in test [2], 20.7%; in test [3], 9.21%.

The inhibition is the change of the read-out against control, counted positive when it falls.
